Results taken from PubChem BioAssay (NCI).
Compounds without any hit were thinned out: in the full panel of roughly 79,000, 15% have a hit. Active and inactive are the calls of the source. Cut-off read from the data, not from the text of the source: active = growth inhibition above about 70%; inactive = the rest.

Assay: NCI Yeast Anticancer Drug Screen. Data for the rad50 strain (AID 155);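 note: 0% = growth of vehicle-only cultures of the same strain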
Conditions: S. cerevisiae rad50 strain growth inhibition; at 50.0 µM; active compounds read high
How it was run: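 Vehicle-treated cultures provide the reference for the growth inhibition reported for compound-exposed, repair-deficient yeast.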

Compound	growth inhibition
C=CCCCCCCCCC(=O)N1CCN(C)CC1	46.1% (inactive)
CC(Cc1cccc2ccccc12)(C(=O)O)C(=O)O	7.15% (inactive)
Cc1ccc([N+](=O)[O-])cc1NC(=O)NCCCl	-11.1% (inactive)
C=C1CC[C@H]2C(=O)OC(c3ccoc3)C[C@]2(C)C/C=C\C=C/1C(=O)OC (some centres not stated)	-10.8% (inactive)
O=C(CCC(=O)Nc1cc(Cl)ccc1Cl)CC(=O)c1ccc([N+](=O)[O-])cc1	10.1% (inactive)
O=c1c2ccccc2c(=O)n2n1CC=CC2	-6.45% (inactive)
CCCCN=C(C)CC(=O)CC(=O)c1ccccc1	30.3% (inactive)
CC(=N\N=C\c1ccccn1)/C(C)=N/N=C(C)/C(C)=N/N=C/c1ccccn1	29.1% (inactive)
CC(C)OP(=O)(c1ccccc1)c1ccc2c(c1)OCCOCCOCCOCCO2 (configuration not stated)	-3.05% (inactive)
O=[N+]([O-])c1cc2c(cc1Br)C1C(C3C2C2(Cl)C(Cl)=C(Cl)C3(Cl)C2(Cl)Cl)C2(Cl)C(Cl)=C(Cl)C1(Cl)C2(Cl)Cl (configuration not stated)	31.7% (inactive)
CC1(C)OCC(C2OC3OC(C)(C)OC3/C2=N/NC(=O)c2cc3cc(OCc4ccccc4)ccc3[nH]2)O1 (configuration not stated)	82.5% (active)
CC(C(=O)O)N(C)C(=O)OCc1ccccc1 (configuration not stated)	-3.95% (inactive)
OCc1ccc(CO)cc1	18.4% (inactive)
Cc1ccc2c(c1)C(c1cccc3ccccc13)OC2=O (configuration not stated)	21.6% (inactive)
Cc1cn(-c2c(C)c(C)c(-n3c(C)ccc3C)c(C)c2C)cc1C	-3.1% (inactive)
CC12CC(=O)NC(=O)N1CCS2 (configuration not stated)	3.7% (inactive)
CCOC(=O)Cc1cccnc1	-27.6% (inactive)
O=C(O)c1ccc([C@@H]2C(=O)N(O)[C@@H]3C=CC[C@@H]32)cc1	-8.4% (inactive)
NC1=NCC(c2ccccn2)C1c1ccc(F)cc1 (configuration not stated)	-11.9% (inactive)
COc1ccc(N2C(=O)CC(c3cc(OC)c(OC)c(OC)c3)CC2=O)cc1	-3.7% (inactive)
COC(=O)c1ccc(S(=O)(=O)O)cc1[N+](=O)[O-]	3.05% (inactive)
NS(=O)(=O)c1ccc(N2C(=O)C(=O)N(c3ccccc3)C2=S)cc1	-15.8% (inactive)
